Of roughly 7,900 targets only a part is listed; those with a hit were picked by preference. About 0.6% of all pairs of compound and target were hits. Unmarked numbers belong to inactive results.
Experiments:
Assay in all cases: log2 fold change, soluble protein after heating vs DMSO (PISA); higher = thermal stabilisation; K562 cells, 10 uM, 30 min; active = over 0.2 and 3.5 SD of the protein, either way, in both replicates (recomputed)
[1] = compound: C1COCCN1CCN2C3=CC=CC=C3N=C2NC(=O)C4=CC(=CC=C4)[N+](=O)[O-] [IRAK-1-4 Inhibitor I]
Outline: (§1)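 Aliquots of K562 cells (2×10^6 cells/mL) treated with 10 μM compound for 30 min were heated for 3 min over 48°C-58°C. After pooling and extraction in PBS with 0.5% NP-40 at 4°C, soluble protein from a 21,000xg, 90 min spin was quantified by TMTpro 16plex LC-MS/MS with channel sums equalised. Thermal stability is expressed against control samples, from duplicates, as a log2 fold change.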

[2] = compound: C=CC(=O)N1CCC[C@@H](n2nc(-c3ccc(Oc4ccccc4)cc3)c3c(N)ncnc32)C1 [ibrutinib]
Outline: as §1

[3] = compound: CC(=O)c1cnc2ccc(-c3cc(Cl)c(O)c(Cl)c3)nc2c1N[C@H]1CC[C@H](CN(C)C)CC1
Outline: as §1

[4] = compound: CC(C)(C)Cn1c(N)nc2ccc(-c3[nH]c(C(C)(C)C)nc3-c3ccc(F)cc3)nc21 [ralimetinib]
Outline: as §1

[5] = compound: CC(C)(O)CC(=O)NCCn1ccc2ncnc(Nc3ccc(Oc4cccc(C(F)(F)F)c4)c(Cl)c3)c21
Outline: as §1

[6] = compound: CC(C)C1=C2N=C(C=C(N2N=C1)NCC3=CC=CC=C3)NCCCCCCN
Outline: as §1

[7] = compound: CC(C)C[C@@H](C=O)NC(=O)[C@H](CC(C)C)NC(=O)[C@H](CC(C)C)NC(=O)OCc1ccccc1
Outline: as §1

[8] = compound: CC(C)N(C[C@H]1O[C@@H](n2cnc3c(N)ncnc32)[C@H](O)[C@@H]1O)[C@H]1C[C@@H](CCc2nc3cc(C(C)(C)C)ccc3[nH]2)C1 [pinometostat]
Outline: as §1

[9] = compound: CC1=C(C(CC(=O)N1)C2=CC=C(C=C2)C(F)(F)F)C(=O)NC3=C(C=C4C(=C3)C=NN4)F
Outline: as §1

[10] = compound: CC1=C(C2=C(C=C1)C(=O)C3=CC=CC=C3N2CCCN)C
Outline: as §1

Chain of UniProt Q92968 (Q92968 whole entry, looked up): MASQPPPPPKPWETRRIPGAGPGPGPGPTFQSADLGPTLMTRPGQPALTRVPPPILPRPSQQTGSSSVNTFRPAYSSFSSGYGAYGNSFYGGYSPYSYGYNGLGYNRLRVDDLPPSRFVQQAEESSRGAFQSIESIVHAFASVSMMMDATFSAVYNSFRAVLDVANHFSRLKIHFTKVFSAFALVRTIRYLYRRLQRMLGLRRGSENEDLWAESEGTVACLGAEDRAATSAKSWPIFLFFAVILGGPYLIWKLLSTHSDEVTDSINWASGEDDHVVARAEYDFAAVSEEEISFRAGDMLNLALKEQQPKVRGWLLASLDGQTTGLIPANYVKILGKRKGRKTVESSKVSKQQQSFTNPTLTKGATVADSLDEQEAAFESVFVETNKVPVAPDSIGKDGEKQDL
Chain of UniProt Q8N8N7 (Q8N8N7 whole entry, looked up): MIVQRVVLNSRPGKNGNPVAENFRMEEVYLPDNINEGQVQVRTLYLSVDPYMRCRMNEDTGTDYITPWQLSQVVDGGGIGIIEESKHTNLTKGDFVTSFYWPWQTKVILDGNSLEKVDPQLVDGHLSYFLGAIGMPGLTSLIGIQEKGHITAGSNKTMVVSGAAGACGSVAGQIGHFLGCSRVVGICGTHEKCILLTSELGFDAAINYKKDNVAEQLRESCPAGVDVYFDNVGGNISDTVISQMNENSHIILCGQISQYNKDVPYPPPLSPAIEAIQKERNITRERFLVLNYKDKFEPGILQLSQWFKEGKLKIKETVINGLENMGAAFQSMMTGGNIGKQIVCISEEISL
Chain of UniProt Q9UPN7 (Q9UPN7 whole entry, looked up): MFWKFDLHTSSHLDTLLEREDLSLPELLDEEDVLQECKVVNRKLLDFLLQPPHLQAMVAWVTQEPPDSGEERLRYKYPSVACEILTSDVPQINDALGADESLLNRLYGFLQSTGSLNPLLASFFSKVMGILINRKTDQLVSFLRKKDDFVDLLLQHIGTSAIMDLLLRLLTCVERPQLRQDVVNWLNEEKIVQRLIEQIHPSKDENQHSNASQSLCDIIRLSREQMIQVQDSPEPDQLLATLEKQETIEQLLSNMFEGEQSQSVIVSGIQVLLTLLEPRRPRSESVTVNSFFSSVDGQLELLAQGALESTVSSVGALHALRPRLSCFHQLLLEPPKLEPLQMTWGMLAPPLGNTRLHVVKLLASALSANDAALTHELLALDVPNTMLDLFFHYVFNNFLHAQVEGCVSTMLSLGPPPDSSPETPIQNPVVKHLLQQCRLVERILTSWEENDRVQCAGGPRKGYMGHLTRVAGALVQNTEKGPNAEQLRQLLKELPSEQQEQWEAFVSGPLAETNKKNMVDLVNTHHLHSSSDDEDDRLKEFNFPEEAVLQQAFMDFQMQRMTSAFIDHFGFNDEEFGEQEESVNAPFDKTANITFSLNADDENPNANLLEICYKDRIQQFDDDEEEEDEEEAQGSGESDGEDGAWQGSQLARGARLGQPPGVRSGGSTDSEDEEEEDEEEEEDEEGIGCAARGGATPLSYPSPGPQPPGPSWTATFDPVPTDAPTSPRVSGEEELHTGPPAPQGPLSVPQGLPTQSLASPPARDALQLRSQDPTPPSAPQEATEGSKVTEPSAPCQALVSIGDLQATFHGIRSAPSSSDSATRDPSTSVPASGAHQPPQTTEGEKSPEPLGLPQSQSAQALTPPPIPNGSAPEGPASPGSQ
Chain of UniProt Q9UMR5 (Q9UMR5 whole entry, looked up): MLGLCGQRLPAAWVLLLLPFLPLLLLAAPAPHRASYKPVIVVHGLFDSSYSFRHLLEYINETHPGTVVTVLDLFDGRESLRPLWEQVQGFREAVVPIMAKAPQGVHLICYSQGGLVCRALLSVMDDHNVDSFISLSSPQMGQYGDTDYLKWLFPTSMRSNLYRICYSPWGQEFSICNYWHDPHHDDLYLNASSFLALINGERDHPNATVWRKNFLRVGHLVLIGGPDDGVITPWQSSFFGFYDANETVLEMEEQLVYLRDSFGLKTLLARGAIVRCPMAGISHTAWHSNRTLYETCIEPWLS
Chain of UniProt P62195 (P62195 whole entry, looked up): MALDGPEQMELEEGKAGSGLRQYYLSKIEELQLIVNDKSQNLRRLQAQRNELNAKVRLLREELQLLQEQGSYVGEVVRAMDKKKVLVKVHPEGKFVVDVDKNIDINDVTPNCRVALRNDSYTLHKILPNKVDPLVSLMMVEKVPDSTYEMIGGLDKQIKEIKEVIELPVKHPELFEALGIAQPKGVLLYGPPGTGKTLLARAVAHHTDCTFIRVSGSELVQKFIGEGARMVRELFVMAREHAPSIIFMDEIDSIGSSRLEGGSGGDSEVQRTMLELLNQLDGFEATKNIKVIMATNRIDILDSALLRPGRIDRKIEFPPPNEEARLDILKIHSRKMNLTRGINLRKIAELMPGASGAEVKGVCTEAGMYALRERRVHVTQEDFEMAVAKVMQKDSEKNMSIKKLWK
Chain of UniProt P46020 (P46020 whole entry, looked up): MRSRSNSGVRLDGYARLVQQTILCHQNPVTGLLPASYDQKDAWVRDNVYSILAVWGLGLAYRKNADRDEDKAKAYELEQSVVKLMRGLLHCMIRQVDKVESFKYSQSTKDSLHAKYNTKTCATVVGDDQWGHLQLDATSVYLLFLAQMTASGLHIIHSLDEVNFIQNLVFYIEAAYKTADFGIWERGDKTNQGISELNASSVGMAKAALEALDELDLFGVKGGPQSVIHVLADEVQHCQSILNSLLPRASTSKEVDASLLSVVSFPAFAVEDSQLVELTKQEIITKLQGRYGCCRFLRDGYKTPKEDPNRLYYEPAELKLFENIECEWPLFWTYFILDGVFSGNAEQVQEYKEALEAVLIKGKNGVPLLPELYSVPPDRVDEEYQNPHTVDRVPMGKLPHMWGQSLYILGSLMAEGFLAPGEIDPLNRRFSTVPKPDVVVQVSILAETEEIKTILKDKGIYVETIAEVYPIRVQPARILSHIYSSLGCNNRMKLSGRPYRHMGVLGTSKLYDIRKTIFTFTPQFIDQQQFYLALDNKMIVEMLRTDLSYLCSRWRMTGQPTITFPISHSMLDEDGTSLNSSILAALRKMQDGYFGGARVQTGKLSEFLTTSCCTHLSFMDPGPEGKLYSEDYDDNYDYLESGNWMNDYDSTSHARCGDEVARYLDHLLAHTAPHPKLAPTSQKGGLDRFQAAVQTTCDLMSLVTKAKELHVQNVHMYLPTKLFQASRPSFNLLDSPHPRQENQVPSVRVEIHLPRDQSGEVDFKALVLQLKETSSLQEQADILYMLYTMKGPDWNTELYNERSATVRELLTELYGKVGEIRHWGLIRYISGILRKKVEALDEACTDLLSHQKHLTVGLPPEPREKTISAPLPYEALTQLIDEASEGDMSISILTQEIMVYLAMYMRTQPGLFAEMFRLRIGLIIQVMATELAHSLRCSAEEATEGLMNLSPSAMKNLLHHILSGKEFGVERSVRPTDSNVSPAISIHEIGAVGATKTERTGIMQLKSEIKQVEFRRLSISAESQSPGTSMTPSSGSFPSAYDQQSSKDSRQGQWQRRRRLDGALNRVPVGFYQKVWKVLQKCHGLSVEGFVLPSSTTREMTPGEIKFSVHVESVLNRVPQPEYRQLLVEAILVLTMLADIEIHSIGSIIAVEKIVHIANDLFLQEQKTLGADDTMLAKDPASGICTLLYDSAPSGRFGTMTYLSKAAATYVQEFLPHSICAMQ
Chain of UniProt O00232 (O00232 whole entry, looked up): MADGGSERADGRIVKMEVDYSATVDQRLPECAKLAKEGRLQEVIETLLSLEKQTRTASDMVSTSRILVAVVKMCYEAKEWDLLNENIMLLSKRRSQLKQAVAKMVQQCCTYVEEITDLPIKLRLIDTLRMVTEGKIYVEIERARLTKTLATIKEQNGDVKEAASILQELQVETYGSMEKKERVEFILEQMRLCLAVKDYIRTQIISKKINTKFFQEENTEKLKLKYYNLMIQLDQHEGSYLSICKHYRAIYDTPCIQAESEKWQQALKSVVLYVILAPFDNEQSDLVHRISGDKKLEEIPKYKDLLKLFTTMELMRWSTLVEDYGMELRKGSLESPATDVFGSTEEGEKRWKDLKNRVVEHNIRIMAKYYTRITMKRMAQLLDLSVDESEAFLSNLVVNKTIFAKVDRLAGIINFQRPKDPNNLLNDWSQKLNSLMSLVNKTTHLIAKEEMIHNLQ
Chain of UniProt Q9H5K3 (Q9H5K3 whole entry, looked up): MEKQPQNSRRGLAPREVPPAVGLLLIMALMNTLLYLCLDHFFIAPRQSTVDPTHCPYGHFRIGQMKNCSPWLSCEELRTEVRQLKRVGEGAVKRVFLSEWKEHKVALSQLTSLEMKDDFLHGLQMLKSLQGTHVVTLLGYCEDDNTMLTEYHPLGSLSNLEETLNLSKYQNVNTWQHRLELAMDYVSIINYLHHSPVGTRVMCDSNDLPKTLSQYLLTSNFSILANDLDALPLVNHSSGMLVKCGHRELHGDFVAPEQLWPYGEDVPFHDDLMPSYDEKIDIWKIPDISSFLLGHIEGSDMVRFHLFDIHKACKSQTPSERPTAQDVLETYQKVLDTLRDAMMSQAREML
Chain of UniProt P62136 (P62136 whole entry, looked up): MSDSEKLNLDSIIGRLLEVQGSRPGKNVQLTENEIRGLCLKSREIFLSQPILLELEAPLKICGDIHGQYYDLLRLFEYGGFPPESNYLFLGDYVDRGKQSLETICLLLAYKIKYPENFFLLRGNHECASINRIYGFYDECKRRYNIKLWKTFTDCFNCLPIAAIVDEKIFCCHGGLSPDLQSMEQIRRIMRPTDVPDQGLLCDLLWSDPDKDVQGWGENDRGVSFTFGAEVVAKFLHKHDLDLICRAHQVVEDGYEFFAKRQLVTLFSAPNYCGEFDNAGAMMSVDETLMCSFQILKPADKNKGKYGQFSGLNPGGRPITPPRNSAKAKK
Chain of UniProt Q15004 (Q15004 whole entry, looked up): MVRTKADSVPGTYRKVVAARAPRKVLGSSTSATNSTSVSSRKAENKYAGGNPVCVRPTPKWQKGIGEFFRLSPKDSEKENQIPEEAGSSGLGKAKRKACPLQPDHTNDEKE

| Target | log2 fold change [1] | log2 fold change [2] | log2 fold change [3] | log2 fold change [4] | log2 fold change [5] | log2 fold change [6] | log2 fold change [7] | log2 fold change [8] | log2 fold change [9] | log2 fold change [10] |
| --- | --- | --- | --- | --- | --- | --- | --- | --- | --- | --- |
| PSMD12 (UniProt O00232) | -0.055 | -0.022 | 0.03 | 0.004 | -0.01 | 0 | -0.251 (active) | 0.03 | 0.007 | 0.015 |
| POLR2M (UniProt P0CAP2) | -0.022 | -0.017 | 0.067 | 0.016 | 0.001 | 0.059 | 0.058 | -0.02 | 0.067 | 0 |
| PLIN2 (UniProt Q99541) | 0.058 | 0.055 | 0.005 | -0.065 | -0.083 | -1.11 (active) | -0.014 | 0.007 | -0.031 | -0.022 |
| POP1 (UniProt Q99575) | -0.024 | 0 | 0.001 | 0.029 | -0.006 | 0.013 | -0.03 | 0.003 | 0.008 | -0.271 (active) |
| PTP4A2 (UniProt Q12974) | 0.019 | 0.16 | 0.065 | 0.051 | -0.051 | 0.035 | -0.157 | -0.044 | 0.191 | -0.164 |
| PDE12 (UniProt Q6L8Q7) | 0.118 | 0.015 | 0.085 | -0.036 | -0.006 | -0.032 | 0.03 | -0.031 | 0.01 | 0.033 |
| POGLUT1 (UniProt Q8NBL1) | -0.032 | -0.03 | -0.047 | 0.162 | 0.058 | 0.055 | -0.106 | 0.026 | 0.009 | 0.016 |
| PCLAF (UniProt Q15004) | 0.055 | 0.034 | -0.061 | -0.012 | 0.036 | 0.184 | 0.278 (active) | -0.012 | 0.139 | -0.088 |
| PDCD6IP (UniProt Q8WUM4) | -0.156 | -0.11 | -0.039 | 0.046 | -0.198 | -0.327 | 0.019 | 0.084 | 0.015 | 0.044 |
| PDS5A (UniProt Q29RF7) | -0.168 | -0.041 | -0.063 | -0.012 | -0.344 | -0.61 | 0.272 | 0.045 | 0.221 | -0.103 |
| PPP1CA (UniProt P62136) | 0.041 | -0.02 | -0.018 | -0.012 | 0.007 | 0.015 | 0.009 | -0.071 | -0.013 | -0.007 |
| PRKAG1 isoform 3 (UniProt P54619) | 0.042 | -0.019 | -0.266 (active) | 0.001 | -0.011 | -0.067 | -0.025 | 0.015 | 0.079 | 0.013 |
| PDE4DIP isoform 4 (UniProt Q5VU43) | -0.006 | 0.001 | 0.045 | 0.011 | -0.08 | 0.035 | 0.087 | -0.05 | 0.069 | 0.088 |
| PTGR2 (UniProt Q8N8N7) | 0 | 0.321 | -0.328 | -0.016 | -0.042 | 0.121 | 0.001 | 0.074 | 0.005 | 0.011 |
| PEX13 (UniProt Q92968) | 0.053 | -0.067 | -0.011 | 0.062 | -0.193 | -0.201 | 0.036 | -0.032 | 0.003 | 0.024 |
| PRG4 (UniProt Q92954) | -0.072 | -0.005 | 0 | 0.011 | 0.059 | 0.29 | 0.054 | -0.068 | 0.039 | -0.127 |
| PSMD2 (UniProt Q13200) | -0.08 | -0.035 | 0.039 | 0.018 | 0.021 | 0.039 | -0.296 (active) | 0.019 | 0.04 | -0.036 |
| PMPCB (UniProt O75439) | 0.035 | 0.008 | 0.01 | 0.064 | -0.108 | 0.04 | 0.012 | -0.022 | 0 | 0.015 |
| PHKA1 (UniProt P46020) | -0.043 | -0.001 | 0.306 | -0.03 | -0.161 | 0.011 | 0.195 | -0.023 | 0.118 | 0.022 |
| PLBD1 (UniProt Q6P4A8) | 0.033 | -0.002 | 0.025 | -0.077 | 0.036 | -0.012 | -0.015 | 0.057 | -0.019 | 0.02 |
| QRSL1 (UniProt Q9H0R6) | 0.016 | 0.023 | -0.025 | 0.001 | -0.071 | -0.231 (active) | -0.003 | -0.087 | 0.041 | 0.025 |
| PPP6R1 (UniProt Q9UPN7) | 0 | 0.009 | 0.039 | -0.01 | -0.031 | -0.077 | 0.038 | -0.047 | 0.003 | -0.041 |
| PRKCD (UniProt Q05655) | 0.043 | -0.027 | -0.685 (active) | -0.041 | -0.013 | -0.004 | 0.022 | 0.017 | -0.024 | 0 |
| PPT2 isoform 3 (UniProt Q9UMR5) | 0.078 | 0.036 | -0.04 | 0.052 | 0.006 | -0.17 | -0.014 | -0.041 | -0.012 | 0.037 |
| PSMC5 (UniProt P62195) | -0.038 | -0.031 | 0.008 | -0.014 | 0.024 | 0.009 | -0.273 (active) | 0.021 | 0.037 | 0.002 |
| POMK (UniProt Q9H5K3) | 0.046 | -0.036 | -0.042 | 0.032 | -0.024 | -0.23 | 0.027 | 0.094 | -0.009 | 0.042 |
| PPID (UniProt Q08752) | -0.141 | -0.057 | -0.013 | 0.103 | -0.152 | -0.238 | 0.053 | 0.105 | -0.006 | 0.022 |
| PHLDB1 isoform 2 (UniProt Q86UU1) | 0.014 | -0.055 | -0.832 (active) | 0.005 | -0.053 | -0.018 | 0.016 | -0.011 | 0.091 | 0.118 |
| PKN2 (UniProt Q16513) | -0.017 | -0.054 | -0.797 (active) | 0.085 | -0.042 | -0.051 | 0.085 | 0.141 | -0.025 | -0.016 |
| PCNT (UniProt O95613) | 0.085 | -0.078 | -0.079 | -0.113 | -0.021 | 0.053 | 0.229 | 0.069 | 0.077 | -0.018 |
